# Columns and labels:
# Assay in all cases: DAPPL (digital affinity profiling via proximity ligation, sequencing); 10 mM Tris-HCl pH 7.5, 50 mM NaCl, 1 mM DTT, 4% glycerol, room temperature, 30 min; GST-TFs on glutathione beads, 16-mer random dsDNA library, 0.1% formaldehyde crosslink after washing; high values mean tight binding
# Details in all cases: protein: recombinant; tags: N-terminal GST; dsDNA, one strand shown
# ETV1 = ETV1 (Homo sapiens, UniProt P50549 1-477)
# Summary of the method: (§1)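 Beads coated with glutathione captured GST-fused human transcription factors that had been expressed in yeast, and the factors were then given DNA barcodes and pooled with a tag-only sample. The pools were incubated with 200 nmole of a random double-stranded 16-mer DNA library in Tris/NaCl/DTT/glycerol buffer for 30 min at room temperature, washed, crosslinked with 0.1% formaldehyde and proximity-ligated with BsaI/T4 ligase at 37 °C for 1 h. PCR amplification and Illumina NextSeq500 sequencing came last. Binding signal is each hexamer's read frequency for a factor divided by its frequency for the tag-only sample.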
# ERF = target: T1, ERF (Homo sapiens, UniProt P50548 1-548)
# T1 sequence: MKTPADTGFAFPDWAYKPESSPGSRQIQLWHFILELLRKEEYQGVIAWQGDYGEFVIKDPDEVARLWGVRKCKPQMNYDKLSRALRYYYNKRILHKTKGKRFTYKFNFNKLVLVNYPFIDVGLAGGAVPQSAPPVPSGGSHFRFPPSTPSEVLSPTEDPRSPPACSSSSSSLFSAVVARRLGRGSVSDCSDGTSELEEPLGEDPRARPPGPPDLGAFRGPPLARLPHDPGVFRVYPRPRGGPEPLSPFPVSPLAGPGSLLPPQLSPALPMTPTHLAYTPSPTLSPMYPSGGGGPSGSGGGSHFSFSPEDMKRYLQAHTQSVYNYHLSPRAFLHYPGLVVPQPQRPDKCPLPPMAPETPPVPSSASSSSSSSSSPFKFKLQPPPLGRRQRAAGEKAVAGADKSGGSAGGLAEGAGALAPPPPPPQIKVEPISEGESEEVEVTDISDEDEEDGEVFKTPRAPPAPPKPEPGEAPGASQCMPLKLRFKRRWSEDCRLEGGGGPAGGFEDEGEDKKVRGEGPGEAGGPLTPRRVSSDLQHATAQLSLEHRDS
# Summary of the method: as §1
# ETV3L = target: T2, ETV3L (Homo sapiens, UniProt Q6ZN32 1-361)
# T2 sequence: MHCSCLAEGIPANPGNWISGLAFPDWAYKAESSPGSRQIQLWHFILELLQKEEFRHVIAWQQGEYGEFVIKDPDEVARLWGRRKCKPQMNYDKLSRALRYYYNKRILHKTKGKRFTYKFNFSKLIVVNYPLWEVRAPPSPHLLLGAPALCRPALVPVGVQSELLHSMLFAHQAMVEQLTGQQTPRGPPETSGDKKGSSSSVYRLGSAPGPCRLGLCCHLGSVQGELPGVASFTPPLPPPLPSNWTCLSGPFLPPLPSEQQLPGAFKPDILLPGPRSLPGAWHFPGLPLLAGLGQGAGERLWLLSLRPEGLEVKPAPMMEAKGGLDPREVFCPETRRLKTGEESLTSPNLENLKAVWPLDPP
# Summary of the method: as §1
# ETS2 = target: T3, ETS2 (Homo sapiens, UniProt P15036 1-469)
# T3 sequence: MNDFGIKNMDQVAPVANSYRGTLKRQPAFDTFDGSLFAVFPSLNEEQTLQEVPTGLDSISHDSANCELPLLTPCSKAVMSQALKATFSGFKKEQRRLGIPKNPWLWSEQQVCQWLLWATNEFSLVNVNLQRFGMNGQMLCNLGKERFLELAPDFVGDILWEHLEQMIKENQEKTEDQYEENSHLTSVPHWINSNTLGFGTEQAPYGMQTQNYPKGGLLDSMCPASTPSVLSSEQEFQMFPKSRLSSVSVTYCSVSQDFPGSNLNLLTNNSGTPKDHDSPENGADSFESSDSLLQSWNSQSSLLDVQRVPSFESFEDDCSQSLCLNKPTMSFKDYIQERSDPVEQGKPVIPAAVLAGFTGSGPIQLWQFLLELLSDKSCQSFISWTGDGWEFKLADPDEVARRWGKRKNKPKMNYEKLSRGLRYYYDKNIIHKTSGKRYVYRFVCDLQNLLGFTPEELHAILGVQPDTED
# Summary of the method: as §1
# SPDEF = target: T4, SPDEF (Homo sapiens, UniProt O95238 1-335)
# T4 sequence: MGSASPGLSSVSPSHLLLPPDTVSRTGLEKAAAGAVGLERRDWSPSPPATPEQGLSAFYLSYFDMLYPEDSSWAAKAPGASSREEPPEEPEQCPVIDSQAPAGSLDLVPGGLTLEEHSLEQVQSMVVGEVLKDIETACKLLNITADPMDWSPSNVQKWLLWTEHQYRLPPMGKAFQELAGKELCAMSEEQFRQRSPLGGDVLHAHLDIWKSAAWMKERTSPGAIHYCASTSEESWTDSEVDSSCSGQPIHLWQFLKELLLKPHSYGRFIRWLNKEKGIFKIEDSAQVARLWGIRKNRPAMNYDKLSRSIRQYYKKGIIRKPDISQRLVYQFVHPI
# Summary of the method: as §1
# ETV7 = target: T5, ETV7 (Homo sapiens, UniProt Q9Y603 1-341)
# T5 sequence: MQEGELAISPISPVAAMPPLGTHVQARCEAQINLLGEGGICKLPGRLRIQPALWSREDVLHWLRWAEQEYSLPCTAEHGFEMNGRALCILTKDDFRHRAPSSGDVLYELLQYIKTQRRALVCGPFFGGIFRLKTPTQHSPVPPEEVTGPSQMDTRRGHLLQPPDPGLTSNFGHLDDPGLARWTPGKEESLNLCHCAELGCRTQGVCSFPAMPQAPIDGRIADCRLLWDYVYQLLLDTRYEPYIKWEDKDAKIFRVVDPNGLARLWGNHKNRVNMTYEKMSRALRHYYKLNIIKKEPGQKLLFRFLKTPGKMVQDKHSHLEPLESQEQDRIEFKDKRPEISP
# Summary of the method: as §1
# ELF5 = target: T6, ELF5 (Homo sapiens, UniProt Q9UKW6-2 1-255)
# T6 sequence: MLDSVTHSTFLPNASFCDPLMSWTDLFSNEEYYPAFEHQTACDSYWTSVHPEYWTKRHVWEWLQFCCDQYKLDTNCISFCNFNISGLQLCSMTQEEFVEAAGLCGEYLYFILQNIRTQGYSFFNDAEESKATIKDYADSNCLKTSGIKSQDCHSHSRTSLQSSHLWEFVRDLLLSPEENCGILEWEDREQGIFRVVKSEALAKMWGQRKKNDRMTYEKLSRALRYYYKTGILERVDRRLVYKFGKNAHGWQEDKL
# Summary of the method: as §1
# ETV3 = target: T7, ETV3 (Homo sapiens, UniProt P41162-2 1-143)
# T7 sequence: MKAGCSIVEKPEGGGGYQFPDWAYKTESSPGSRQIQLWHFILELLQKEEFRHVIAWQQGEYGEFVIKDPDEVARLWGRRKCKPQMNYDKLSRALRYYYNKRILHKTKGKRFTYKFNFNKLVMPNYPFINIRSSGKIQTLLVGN
# Summary of the method: as §1
# ETV6 = ETV6 (Homo sapiens, UniProt P41212 1-452)
# Summary of the method: as §1
# ETV1, sequence (P50549 whole entry, the tested form may be a part): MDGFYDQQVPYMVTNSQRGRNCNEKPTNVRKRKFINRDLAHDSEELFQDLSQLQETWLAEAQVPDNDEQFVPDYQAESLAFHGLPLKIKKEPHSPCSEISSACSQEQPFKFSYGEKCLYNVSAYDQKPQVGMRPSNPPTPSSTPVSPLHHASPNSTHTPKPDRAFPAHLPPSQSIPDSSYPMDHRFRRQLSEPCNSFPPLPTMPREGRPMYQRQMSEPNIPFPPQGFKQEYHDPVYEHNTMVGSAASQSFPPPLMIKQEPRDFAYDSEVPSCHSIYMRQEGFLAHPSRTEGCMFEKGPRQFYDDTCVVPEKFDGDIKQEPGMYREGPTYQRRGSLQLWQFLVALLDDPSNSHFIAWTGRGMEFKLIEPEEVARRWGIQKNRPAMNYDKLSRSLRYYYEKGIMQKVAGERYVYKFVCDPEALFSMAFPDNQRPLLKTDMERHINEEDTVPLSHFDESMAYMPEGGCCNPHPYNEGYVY
# ETV6, sequence (P41212 whole entry): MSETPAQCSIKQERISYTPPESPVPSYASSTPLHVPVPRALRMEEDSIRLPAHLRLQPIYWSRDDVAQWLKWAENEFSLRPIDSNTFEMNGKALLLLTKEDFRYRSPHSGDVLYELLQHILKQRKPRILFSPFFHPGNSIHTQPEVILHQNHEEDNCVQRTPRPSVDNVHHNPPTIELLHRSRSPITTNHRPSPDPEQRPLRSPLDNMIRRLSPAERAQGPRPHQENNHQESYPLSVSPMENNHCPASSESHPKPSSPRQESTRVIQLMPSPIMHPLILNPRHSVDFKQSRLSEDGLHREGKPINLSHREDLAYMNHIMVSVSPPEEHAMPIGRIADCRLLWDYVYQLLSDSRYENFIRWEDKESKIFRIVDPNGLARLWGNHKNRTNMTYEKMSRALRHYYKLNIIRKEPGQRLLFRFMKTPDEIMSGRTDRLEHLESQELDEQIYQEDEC
sequence,measurement,setting,value
ATCTTC,binding signal,ETV1,"1.63 fold enrichment (6-mer frequency, TF over GST control)"
same,binding signal,ERF,"1.45 fold enrichment (6-mer frequency, TF over GST control)"
same,binding signal,ETV3L,"1.63 fold enrichment (6-mer frequency, TF over GST control)"
same,binding signal,ETS2,"1.6 fold enrichment (6-mer frequency, TF over GST control)"
same,binding signal,SPDEF,"1.55 fold enrichment (6-mer frequency, TF over GST control)"
same,binding signal,ETV7,"1.43 fold enrichment (6-mer frequency, TF over GST control)"
same,binding signal,ELF5,"1.82 fold enrichment (6-mer frequency, TF over GST control)"
same,binding signal,ETV3,"1.49 fold enrichment (6-mer frequency, TF over GST control)"
same,binding signal,ETV6,"1.54 fold enrichment (6-mer frequency, TF over GST control)"
